The text below walks through data of PubChem BioAssay AID463173 (ICCB-Longwood Screening Facility, Harvard Medical School, 2010).

In all, about 52,000 compounds went through this assay and about 4,300 (8.3%) were called active. This is one part of a sample in which actives are shown more often than they occur. No stated cut-off is given here; in the data, active means survival mostly below about 52% (no sharp cut-off); inactive means mostly above about 56%.

The subject of this assay is DeltatarO mutant. Briefly: growth inhibition of S. aureus wild type versus tarO mutant, primary screen, teichoic acid synthesis inhibitors, RN4220, OD600 (AID 463173). The following applies: OD600, 18 h, hits give low values, screened at 18.75 µg/mL (by protocol).
Turning to `Cc1cccc(NC(=O)c2sc3nc(-c4cc5ccc(O)cc5oc4=O)[nH]c(=O)c3c2C)c1`, the survival is 46% (inactive).
For the molecule `Cc1ccc2[nH]cc(S(=O)(=O)c3ccc(C)c(C)c3)c(=O)c2c1`, the survival is 81% (inactive).
With `Cc1ccc(-c2ccc(C#N)c(=O)n2CC(=O)N2CCNC(=O)C2(C)C)cc1`, the survival is 88% (inactive).
`O=C(CNCC1CCCCC1)Nc1cccc(F)c1`: the survival is 88% (inactive).
As for `CCOc1ccc(-c2cc(NC(=O)Nc3ccc(Cl)cc3)c(C(=O)OC)s2)cc1`, the survival was 101% (inactive).
On to `Cc1cc(C)c(S(=O)(=O)NCCc2sc3nc(-c4ccc(F)cc4)nn3c2C)c(C)c1`, for which the survival is 79% (inactive).
As for `COc1ccccc1-c1noc(-c2ccc(N3CCN(c4ccccc4)CC3)c([N+](=O)[O-])c2)n1`, the figure is 44% (active).
Take `O=C(Nc1nnc(S(=O)(=O)N2CCCc3ccccc32)s1)c1cccc(F)c1`: the survival is 7% (active).
Turning to `COc1cccc(N2CCN(C(=O)c3cc4c(=O)n(Cc5cccnc5)ccc4nc3C)CC2)c1`, the survival was 102% (inactive).
Consider `O=C(CSc1ccc2ccccc2n1)Nc1nsc(-c2ccc(Cl)cc2)n1`, for which the survival was 57% (inactive).
As for `Brc1ccc2nc(SCCOc3ccccc3)[nH]c2c1`, the figure is -1% (active); as for `COc1cc(C2C(C(=O)Nc3ccccc3C)=C(C)Nc3ncnn32)ccc1OCC(N)=O` (centres undefined), 82% (inactive); as for `COc1cccc(CSc2nc3cc(OC)c(OC)cc3c3nc(CCn4nc(C)cc4C)nn23)c1`, 60% (active).
For `COc1ccc(N(Cc2cc3ccccc3[nH]c2=O)C(=O)c2cccc(Cl)c2)cc1`, the survival was 87% (inactive).
`CC1CCN(S(=O)(=O)c2ccc3c(c2)CCN3C(=O)Nc2ccc(Br)cc2)CC1`: the survival was 69% (inactive).
With `NNc1ccc2nnc(C(F)(F)F)n2n1`, the survival is 73% (inactive).
`CC(C)NC(=O)CSc1nc2ccccc2[nH]1`: the survival was 60% (inactive).
As for `COc1ccc(N2C(=O)CSC23C(=O)N(CC(=O)NC2CCCCC2)c2ccccc23)cc1` (centres undefined), the figure is 83% (inactive); as for `Cc1ccc(NC(=O)/C(C#N)=C/c2ccccc2Cl)cc1C`, 34% (active).
As for `O=C(c1ccccc1)N1CCN(S(=O)(=O)c2ccccc2)CC1`, the figure is 68% (inactive); as for `CC(C)c1ccc(Nc2c(-c3ccccn3)nc3ccccn23)cc1`, -4% (active); as for `Cc1ccc(C(c2nnnn2C2CCCC2)N2CCc3ccccc32)cc1` (centres undefined), 100% (inactive).
The value for `Cc1ccc(C)c(N2CCN(C(=O)c3ccc4c(c3)c(C)c(C)n4C)CC2)c1` was 73% (inactive).
Turning to `Cc1cccc(NC(=O)CN2C(=O)C3(SCC(=O)N3c3ccccc3)c3ccccc32)c1` (centres undefined), the survival is 123% (inactive).
Regarding `O=C(CSc1c2c(nc3cc(Cl)ccc13)CCCC2)N1CCN(c2ccccc2)CC1`, the survival was 33% (active).
With `COc1cccc(CNC(=O)CCS(=O)(=O)c2cc3c4c(c2)CCN4C(=O)CC3)c1`, the survival is 68% (inactive).
Consider `CCCCN1C(=O)c2[nH]nc(-c3ccccc3O)c2C1c1ccc(C(C)(C)C)cc1` (centres undefined), for which the survival is 88% (inactive).
On to `CCOC(=O)c1cc(OC(=O)c2ccc(Cl)cc2)n(-c2ccccc2)n1`, for which the survival is 85% (active).
`Cc1cc(N2CCCC2)nc(SCC(=O)c2ccccc2)n1`: the survival was 77% (inactive).
Turning to `Cc1cc(Nc2cccc(C(F)(F)F)c2)ncn1`, the survival is 54% (inactive).
Regarding `O=C(Nc1c(C(=O)N2CCN(c3ccccc3F)CC2)oc2ccccc12)c1ccco1`, the survival is 69% (inactive).
`Cc1ccc(NC(=O)CCNS(=O)(=O)c2ccc(Br)s2)cc1`: the survival is 50% (active).
Consider `Cc1cc(C)c(NC(=O)c2cc(C)nc3c2c(C)nn3-c2cccc(F)c2)c(C)c1`, for which the survival is 94% (inactive).
As for `Cc1ccc(C(=O)CSc2nnc(-c3ccccc3)n2-c2ccccc2)cc1`, the survival was 99% (inactive).
The value for `COc1ccc(C2C(C(=O)Nc3cccnc3)=C(C)Nc3nc(-c4ccc(OC)c(OC)c4)nn32)cc1` (centres undefined) was 150% (inactive); that for `COc1ccc(Cl)cc1NC(=O)c1noc2c1CCc1ccccc1-2` was 71% (inactive); that for `O=C(CSc1ccccc1)N1CCc2c([nH]c3ccccc23)C1c1ccc(Cl)cc1` (centres undefined) was 52% (active).
The value for `CN(C)S(=O)(=O)c1ccc(C(=O)NCCSc2c(-c3ccc(Cl)cc3)[nH]c3ccccc23)cc1` was 67% (inactive); that for `CCc1c(C)sc2c1CCN(C(=O)Nc1cc(C)ccc1OC)C2c1ccc(F)cc1` (centres undefined) was 144% (inactive); that for `COc1ccc(CNC(=O)C2CCN(S(=O)(=O)N3CCC(C)CC3)CC2)c(OC)c1` was 89% (inactive).
As to `CCOc1ccc(NC(=O)CCc2c(C)nc3nc(-c4cc(OC)cc(OC)c4)nn3c2C)cc1`, the survival is 78% (inactive).
For the molecule `COc1ccccc1N1CCN(S(=O)(=O)c2c(C)sc3ncn(CC(=O)N(C)c4ccc(C(C)C)cc4)c(=O)c23)CC1`, the survival was 67% (inactive).
As to `COc1ccc(NS(=O)(=O)c2ccc3[nH]c4c(c3c2)CCCCCC4)cc1`, the survival was -2% (active).
The value for `CCc1ccc(NC(=O)CC(c2cc(OC)c(OC)c(OC)c2)N2Cc3ccccc3C2=O)cc1` (centres undefined) was 79% (inactive); that for `O=C(NCCCN1CCCCC1)c1cc(Sc2ccc(Cl)cc2)nc2ccccc12` was 17% (active); that for `COc1ccc(Nc2cc(C(=O)NCCCN(C)C3CCCCC3)c3ccccc3n2)cc1` was 97% (inactive).
With `CC(C(=O)NC1CC1)N1CCC(N2CCCCC2)CC1` (centres undefined), the survival was 98% (inactive).
`COc1cc(CN2CCN(S(=O)(=O)c3ccccc3)CC2)cc(OC)c1O`: the survival is 57% (inactive).
The value for `Cc1cccc(C(=O)NCC(c2cccs2)S(=O)(=O)c2cccs2)c1` (centres undefined) was 81% (inactive).
Turning to `CCOCCCN(Cc1ccco1)C(=O)c1cc2c(s1)-c1c(C)cccc1OC2`, the survival is -3% (active).
The value for `CCN(CC)CCOC(=O)c1ccc(NC(=O)c2cc3cc(OC)ccc3oc2=O)cc1` was 73% (inactive); that for `COc1ccc(CNC(=O)c2cn(-c3cccc(OC)c3)c(=O)c3ccccc23)cc1` was 67% (inactive); that for `Cc1cccc(OCC(=O)Nc2ccc(S(=O)(=O)Nc3onc(C)c3C)cc2)c1C` was 40% (active).
With `Cc1ccc(CNC(=O)CCS(=O)(=O)c2ccc3c(c2)CC(C)N3C(=O)C2CC2)cc1` (centres undefined), the survival is 91% (inactive).
The value for `Cc1ccc(C)c(NC(=O)CSc2nncn3c2cc2sccc23)c1` was 69% (inactive); that for `O=C(Nc1ccccc1)N(Cc1ccc(F)cc1)c1ccccn1` was 56% (inactive); that for `CCc1ccc(NC(=O)C(=O)NCCc2csc(-c3ccc(C(F)(F)F)cc3)n2)cc1` was 99% (inactive).
In the case of `COc1ccccc1OCc1nc(C#N)c(NCc2ccc(C)cc2)o1`, the survival was 83% (inactive).
`CCCCOc1ccc(Cn2c(=O)oc3ccc(C)cc32)cc1OC`: the survival is 36% (active).
Consider `CCOC(=O)c1sc2ccccc2c1S(=O)(=O)N1CCN(c2cc(C)ccc2C)CC1`, for which the survival was 100% (inactive).
On to `CCc1ccc(CNC(=O)c2ccc(NC(=O)N3CC(C)Sc4ccccc43)cc2)cc1` (centres undefined), for which the survival is 64% (inactive).
As to `COc1ccc(C(=O)Oc2c(Sc3ccc(C)cc3)c(C)nn2C(C)(C)C)c(OC)c1`, the survival is 49% (inactive).
The value for `Cc1ccccc1-c1nnc(SCC(=O)N2CCCc3ccccc32)o1` was 9% (active); that for `Cc1cccc(C)c1NC(=O)Cn1nnc(S(=O)(=O)c2ccccc2)c1N` was 91% (inactive); that for `CCCn1c(=O)c2sccc2n2c(CCCC(=O)NCc3ccccc3)nnc12` was 83% (inactive).
As for `COc1ccc(CNC(=O)C(=O)NCC(c2cccs2)S(=O)(=O)c2cccs2)cc1` (centres undefined), the figure is 89% (inactive); as for `Cc1ccc2sc(NC(=O)c3ccc4c(c3)OCCO4)nc2c1C`, 92% (inactive).
For the molecule `CC(=O)Nc1cc2c(cc1C(=O)c1ccccc1)OCCO2`, the survival is 108% (inactive).
Turning to `COc1ccc(NC(=O)CCn2c(-c3ccc(F)cc3)cc(C(C)=O)c2C)c(OC)c1`, the survival is 124% (inactive).
On to `c1coc(CNc2ncnc3sc4c(c23)CCCC4)c1`, for which the survival is 107% (inactive).
Take `C=Cc1ccc(Cn2c(C)c(CNCCc3ccccc3C)c(C(=O)O)c2C)cc1`: the survival was 53% (inactive).
As for `CC(=O)c1cccc(S(=O)(=O)NCCc2csc3nc(-c4ccc(F)cc4)nn23)c1`, the figure is 88% (inactive); as for `COC(=O)c1ccc(CSc2nc3c([nH]c4ccccc43)c(=O)n2-c2cc(C)cc(C)c2)o1`, 8% (active); as for `CCOc1ccccc1NC(=O)C(=O)c1cc(C)n(-c2ccc(F)cc2)c1C`, 114% (inactive).
The value for `CC(C)NC(=O)CSc1nc2ccccc2nc1N1CCCCC1` was -26% (active); that for `Cc1cc2nc(-c3ccc(NC(=O)c4ccccc4F)cc3)oc2cc1C` was 66% (inactive); that for `COc1ccc2c(c1)c1c(c(=O)n(-c3ccccc3C)c(=O)n1CC(=O)NCc1ccc(C)cc1)n2C` was 75% (inactive).
Regarding `Cc1cc(C)c(OCC(=O)Nc2cccc(-c3nc4ncccc4o3)c2)c(Br)c1`, the survival is 4% (active).
`O=C(NCCc1ccccc1)c1ccc2c(c1)CCN2S(=O)(=O)c1ccc(Br)cc1`: the survival is 67% (inactive).
Regarding `CC(=O)Nc1nonc1-c1nnc(SCc2ccc(F)cc2Cl)n1C`, the survival is 45% (inactive).
The value for `Cn1c(SCC(=O)N2c3ccccc3Sc3ccccc32)nnc1-c1ccco1` was 77% (inactive); that for `O=S(=O)(NCCS(=O)(=O)N1CCN(c2ccccc2)CC1)c1ccccc1` was 81% (inactive); that for `Cc1cccc(N2CCN(CC(=O)NCc3cccs3)CC2)c1C` was 101% (inactive).
As to `COc1cc(C(CC(=O)Nc2ccc(Br)cn2)N2Cc3ccccc3C2=O)cc(OC)c1OC` (centres undefined), the survival is 78% (inactive).
In the case of `COc1ccc(CCNC(=O)c2ccc3c(c2)CCN3S(=O)(=O)c2ccccc2)cc1`, the survival is 44% (active).
As for `COc1ccc(CCNC(=O)CCCn2nc(C)c3sc4ccccc4c3c2=O)cc1OC`, the figure is 83% (inactive); as for `COc1ccc(OC)c(CCNC(=O)CCCn2c(=O)c3cccn3c3ccccc32)c1`, 77% (inactive).
As to `CCc1ccc(NC(=O)Cn2c(=O)c3cc(Cl)ccc3n3nncc23)cc1`, the survival was 80% (inactive).
With `Cc1oc(-c2ccccc2F)nc1CS(=O)CC(=O)NC(C)C` (centres undefined), the survival was 89% (inactive).
